# PubChem BioAssay (Tox21)
# Several values for one entry are separate records, joined by “and”; a condition that tells them apart may be missing. Equal entries are not always repeated. Records with an inconclusive call do not appear. A call without a number means that no potency is given here. The source holds several records for some structures; these can differ, active in one and inactive in another. Activity calls are given as the source filed them. The call rests on the fitted dose curve; in most records, active means well fitted curve in the direction sought with a large enough effect in the repeat runs; inconclusive means weak or mixed curves; inactive means no such curve, though single readings can be large; an effect the other way counts as inactive or inconclusive.
# How the values were obtained:
# [1] = biological target: Cytochrome P450 2C9 (Homo sapiens) (UniProt P11712); experiment: Cytochrome P450 Family 2 Subfamily C Member 9 (CYP2C9) small molecule antagonists: luciferase reporter qHTS assay (AID 1671198)
# Chain of Cytochrome P450 2C9 (Homo sapiens) (P11712 whole entry, looked up): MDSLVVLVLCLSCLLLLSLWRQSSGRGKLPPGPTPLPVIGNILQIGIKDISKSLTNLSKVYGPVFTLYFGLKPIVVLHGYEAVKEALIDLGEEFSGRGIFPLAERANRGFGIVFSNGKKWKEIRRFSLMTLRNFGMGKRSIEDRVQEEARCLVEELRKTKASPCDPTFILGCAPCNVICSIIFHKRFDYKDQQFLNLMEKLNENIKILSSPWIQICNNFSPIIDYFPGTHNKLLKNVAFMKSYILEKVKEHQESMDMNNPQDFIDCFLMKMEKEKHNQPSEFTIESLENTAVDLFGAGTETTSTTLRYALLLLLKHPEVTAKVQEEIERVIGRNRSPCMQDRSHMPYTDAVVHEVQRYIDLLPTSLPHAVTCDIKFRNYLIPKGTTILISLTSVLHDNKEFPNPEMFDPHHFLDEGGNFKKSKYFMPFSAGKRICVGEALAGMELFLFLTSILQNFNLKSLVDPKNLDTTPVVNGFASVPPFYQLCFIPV
# Outline: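 CYP2C9 activity was measured with a P450-Glo proluciferin substrate. Enzyme–substrate mix was held with compound for 10 min at room temperature, then NADPH regeneration solution was added for 1 h at 37C. Luciferin product was read as luminescence.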
# [2] = biological target: Cytochrome P450 1A2 (Homo sapiens) (UniProt P05177); experiment: Cytochrome P450 Family 1 Subfamily A Member 2 (CYP1A2) small molecule antagonists: luciferase reporter qHTS assay (AID 1671199)
# Chain of Cytochrome P450 1A2 (Homo sapiens) (P05177 whole entry, looked up): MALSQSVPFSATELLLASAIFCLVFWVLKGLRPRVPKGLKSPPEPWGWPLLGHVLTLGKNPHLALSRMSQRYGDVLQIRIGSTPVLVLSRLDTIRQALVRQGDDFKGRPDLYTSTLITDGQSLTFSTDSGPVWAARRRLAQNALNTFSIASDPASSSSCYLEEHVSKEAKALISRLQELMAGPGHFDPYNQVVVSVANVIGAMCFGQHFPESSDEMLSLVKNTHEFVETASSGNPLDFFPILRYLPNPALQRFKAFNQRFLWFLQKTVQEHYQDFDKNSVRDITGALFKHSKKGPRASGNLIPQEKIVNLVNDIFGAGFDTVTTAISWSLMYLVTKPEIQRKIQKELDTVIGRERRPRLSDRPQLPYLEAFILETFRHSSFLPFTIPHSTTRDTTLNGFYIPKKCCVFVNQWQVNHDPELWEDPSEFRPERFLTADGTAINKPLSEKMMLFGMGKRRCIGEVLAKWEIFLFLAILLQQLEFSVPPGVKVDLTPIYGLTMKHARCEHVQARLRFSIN
# Outline: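 P450-Glo CYP1A2 enzyme–proluciferin substrate mix with compound 10 min at room temperature, then NADPH regeneration 1 h at room temperature. Luciferin detection reagent added, luminescence read after 20 min; furafylline positive control.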
# [3] = biological target: Voltage-gated inwardly rectifying potassium channel KCNH2 (Homo sapiens) (UniProt Q12809); experiment: Human Ether-a-go-go-Related Gene (hERG) channel small molecule antagonists: fluorescence cell-based qHTS assay (AID 1671200)
# Chain of Voltage-gated inwardly rectifying potassium channel KCNH2 (Homo sapiens) (Q12809 whole entry, looked up): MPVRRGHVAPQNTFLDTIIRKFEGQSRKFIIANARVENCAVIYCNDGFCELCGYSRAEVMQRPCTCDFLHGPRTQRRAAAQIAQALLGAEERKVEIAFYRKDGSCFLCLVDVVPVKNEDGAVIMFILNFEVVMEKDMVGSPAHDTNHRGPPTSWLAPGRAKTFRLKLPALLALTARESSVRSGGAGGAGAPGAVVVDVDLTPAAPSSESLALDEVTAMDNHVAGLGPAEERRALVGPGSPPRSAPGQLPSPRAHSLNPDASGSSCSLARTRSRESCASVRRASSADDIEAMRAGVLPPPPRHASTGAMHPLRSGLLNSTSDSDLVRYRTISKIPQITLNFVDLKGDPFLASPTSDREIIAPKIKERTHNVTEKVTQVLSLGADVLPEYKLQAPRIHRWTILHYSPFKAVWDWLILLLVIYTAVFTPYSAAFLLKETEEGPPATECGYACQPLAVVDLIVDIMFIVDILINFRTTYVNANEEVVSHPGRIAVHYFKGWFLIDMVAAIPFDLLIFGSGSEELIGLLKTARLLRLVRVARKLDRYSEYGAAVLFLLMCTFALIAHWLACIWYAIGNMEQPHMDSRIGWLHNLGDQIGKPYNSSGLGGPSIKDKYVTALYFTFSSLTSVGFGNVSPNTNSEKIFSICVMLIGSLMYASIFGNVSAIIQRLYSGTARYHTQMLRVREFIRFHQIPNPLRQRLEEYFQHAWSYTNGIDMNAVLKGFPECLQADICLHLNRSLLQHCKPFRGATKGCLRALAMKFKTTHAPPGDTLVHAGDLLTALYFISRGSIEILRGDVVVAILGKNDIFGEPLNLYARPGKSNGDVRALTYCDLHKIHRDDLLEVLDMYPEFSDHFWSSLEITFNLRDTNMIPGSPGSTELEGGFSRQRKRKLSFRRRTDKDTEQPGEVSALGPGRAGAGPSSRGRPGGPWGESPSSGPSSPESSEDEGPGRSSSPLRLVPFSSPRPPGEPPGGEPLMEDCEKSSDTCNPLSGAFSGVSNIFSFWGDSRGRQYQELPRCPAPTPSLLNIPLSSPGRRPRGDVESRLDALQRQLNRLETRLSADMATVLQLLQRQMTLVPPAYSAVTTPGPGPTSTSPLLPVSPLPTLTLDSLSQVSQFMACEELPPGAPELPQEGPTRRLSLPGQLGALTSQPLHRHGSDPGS
# Outline: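 Channel function was assessed by thallium flux. Cells seeded the previous day and kept at 37 C took up FluxOR II dye over 1 h in the dark at room temperature, then sat another 10 min before stimulation.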
# [4] = biological target: Cytochrome P450 3A4 (Homo sapiens) (UniProt P08684); experiment: Cytochrome P450 Family 3 Subfamily A Member 4 (CYP3A4) small molecule antagonists: luciferase reporter qHTS assay (AID 1671201)
# Chain of Cytochrome P450 3A4 (Homo sapiens) (P08684 whole entry, looked up): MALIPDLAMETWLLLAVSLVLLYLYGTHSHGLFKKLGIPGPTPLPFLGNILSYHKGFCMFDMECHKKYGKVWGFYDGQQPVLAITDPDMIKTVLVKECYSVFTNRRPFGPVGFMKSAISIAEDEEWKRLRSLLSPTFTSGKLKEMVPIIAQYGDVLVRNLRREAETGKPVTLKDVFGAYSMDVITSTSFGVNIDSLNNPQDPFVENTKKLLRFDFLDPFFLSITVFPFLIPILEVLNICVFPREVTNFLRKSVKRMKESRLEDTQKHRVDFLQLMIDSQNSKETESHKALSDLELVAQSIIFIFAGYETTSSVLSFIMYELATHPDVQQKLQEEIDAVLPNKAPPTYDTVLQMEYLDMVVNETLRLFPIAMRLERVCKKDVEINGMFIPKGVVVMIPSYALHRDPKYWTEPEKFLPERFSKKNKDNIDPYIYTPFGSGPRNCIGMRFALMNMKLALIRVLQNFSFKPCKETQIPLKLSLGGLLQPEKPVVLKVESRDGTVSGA
# Outline: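 Compounds in DMSO were pin-transferred onto CYP3A4 enzyme-substrate mix and held 10 min at room temperature. NADPH regenerating solution started the reaction for 1 h; luciferin detection reagent stopped it, and luminescence was read after 20 min.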
# Further: nearly all actives have a fitted effect of over 50% in size.
# Potency means the concentration at half of the fitted maximal effect.
SMILES,Potency [1],Potency [2],Potency [3],Potency [4]
Cc1ccc(C)c(O)c1,inactive,30.9 µM (active) and 41.1 µM (active),inactive,inactive
C=CCNCC=C,inactive,inactive and 39.9 µM (active),inactive,inactive
O=C1CCc2ccccc2O1,inactive,inactive,inactive,inactive
Cc1ccc(/C(=C\CN2CCCC2)c2ccccn2)cc1,inactive,inactive,18.3 µM (active) and 10.7 µM (active),inactive
c1ccc2c(c1)ccc1cc3c(ccc4ccccc43)cc12,inactive,24.9 µM (active),inactive,inactive
CCCCCC1C(=O)CCC1CC(=O)OC (stereo not drawn),24.9 µM (active) and 31.7 µM (active),28 µM (active) and 28.3 µM (active),inactive,inactive
ClC/C=C/CCl,inactive,inactive,inactive,inactive
C=C1C[C@H]2[C@@H]3C=C(C)C4=CC(=O)CC[C@]4(C)[C@H]3CC[C@]2(C)[C@@]1(OC(C)=O)C(C)=O,22.9 µM (active) and 17.4 µM (active),inactive,inactive,inactive
Nc1ccc2c(c1)C(=O)c1ccccc1C2=O,19.6 µM (active) and 22.4 µM (active),220 nM (active) and 252 nM (active),inactive,1.24 µM (active) and 1.78 µM (active)
O=C(O)CCCC(=O)O,39.2 µM (active) and inactive,34.9 µM (active) and inactive,inactive,inactive
CC(=O)O[C@]1(C(C)=O)CC[C@H]2[C@@H]3C=C(Cl)C4=CC(=O)CC[C@]4(C)[C@H]3CC[C@@]21C,20 µM (active) and 15.5 µM (active),inactive,inactive,inactive
CCc1cccc2c3c([nH]c12)C(CC)(CC(=O)O)OCC3 (stereo not drawn),31.6 µM (active) and 34.7 µM (active),inactive,inactive,inactive
CC(C)(Oc1ccc(Cl)cc1)C(=O)O,–,–,inactive,–
CCC/C=C/C=O,–,inactive,inactive,inactive
O=S1(=O)CCCO1,inactive,–,inactive,inactive
NCCS(=O)(=O)O,–,–,inactive,–
COC(=O)c1ccc(C)cc1,inactive,–,inactive,inactive
CN(C)/N=N/c1nc[nH]c1C(N)=O,–,inactive and 34.7 µM (active),inactive,inactive
[O-]/[N+](=N\O)c1ccccc1,–,22.2 µM (active) and 25.2 µM (active),inactive,inactive
CN(Cc1cnc2nc(N)nc(N)c2n1)c1ccc(C(=O)N[C@@H](CCC(=O)O)C(=O)O)cc1,–,inactive,inactive,inactive
CCCCCCCCCCCCCO,–,inactive and 26.1 µM (active),inactive,inactive
C[C@]12CC[C@@H]3c4ccc(O)cc4CC[C@H]3[C@@H]1CC[C@@H]2O,inactive,–,–,inactive
c1ccc2cc3ccccc3cc2c1,–,653 nM (active) and 502 nM (active),inactive,inactive
C[N+](C)(C)CCO,inactive,–,inactive,–
COC(=O)C(C)Oc1ccc(Oc2ncc(C(F)(F)F)cc2Cl)cc1 (stereo not drawn),inactive,–,–,inactive

SMILES,Potency [1],Potency [2],Potency [3],Potency [4]
c1ccc2ncccc2c1,–,inactive and 35.6 µM (active),inactive,inactive
Cc1cccc(Nc2ccccc2C(=O)O)c1C,31.7 µM (active) and 30.9 µM (active),–,inactive,inactive
COc1ccc(-c2coc3cc(O)cc(O)c3c2=O)cc1,–,32 µM (active) and 35.6 µM (active),inactive,20.2 µM (active) and 35.6 µM (active)
OCCNCCO,–,–,inactive,inactive
CC(C)(C)c1cccc(C(C)(C)C)c1O,–,39 µM (active) and 63.3 µM (active),24 µM (active),inactive
C=CC(C)(O)CCC=C(C)C (stereo not drawn),–,inactive,inactive,inactive
CCCCCCOCCOCCO,–,–,inactive,–
C=C[C@@]1(C)CC(=O)[C@]2(O)[C@@]3(C)[C@@H](O)CCC(C)(C)[C@@H]3[C@H](O)[C@H](OC(C)=O)[C@@]2(C)O1,–,inactive,inactive,–
CCC(Cc1c(I)cc(I)c(N)c1I)C(=O)O (stereo not drawn),30.7 µM (active) and 30.9 µM (active),–,inactive,inactive
CNC[C@H](O)c1ccc(O)c(O)c1,–,–,inactive,–
NC[C@H](O)c1ccc(O)c(O)c1,–,inactive,inactive,inactive
CC(C)[N+](C)(CCOC(=O)C1c2ccccc2Oc2ccccc21)C(C)C,inactive,–,inactive,inactive
[Na+],inactive,–,inactive,inactive
O=C1OC2(c3ccccc31)c1cc(I)c(O)c(I)c1Oc1c2cc(I)c(O)c1I,–,–,inactive,–
C=C[C@H]1CN2CC[C@H]1C[C@@H]2[C@@H](O)c1ccnc2ccc(OC)cc12,–,inactive,–,–
COc1ccc(C(=O)c2ccccc2O)c(O)c1,–,–,inactive,–
CC(C)=CCO,–,inactive,inactive,inactive
CC/C(=C(/CC)c1ccc(O)cc1)c1ccc(O)cc1,–,–,inactive,–
C[C@]12CC[C@@H]3c4ccc(O)cc4CC[C@H]3[C@@H]1CC[C@H]2O,11.4 µM (active) and inactive,–,–,inactive
O=C(O)CCCCCCCCCCCC(=O)O,–,–,inactive,inactive
CC(=O)[C@H]1CC[C@H]2[C@@H]3CC=C4C[C@@H](O)CC[C@]4(C)[C@H]3CC[C@]12C,–,inactive,inactive,inactive
CN1CCOCC1,–,–,inactive,–
CC1(C)C(C=C(Cl)Cl)C1C(=O)OCc1cccc(Oc2ccccc2)c1 (stereo not drawn),15.8 µM (active) and 8.94 µM (active),–,inactive,inactive
Clc1ccc(Sc2cc(Cl)c(Cl)cc2Cl)cc1,inactive,11 µM (active) and 3.99 µM (active),inactive,inactive
Nc1ccc(O)c(N)c1,35.3 µM (active) and 71 µM (active),–,inactive,63.3 µM (active)
